# Tests used:
# Test in all cases: PBM binding z-score (relative to random genomic background probes); higher = stronger binding; sequences stand for … in GC…GCGATTGACAGCGTAGAATGAAGG
# [1] = system: FXR:RXRa (NR concentration 270 nM, RXRa partner concentration 90 nM)
# In short: (§1)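 The probes on custom Agilent 4×180K protein-binding microarrays were double-stranded, with 34-nt variable regions bearing direct-repeat seeds, single-nucleotide variants, half-site ablations and random human genomic background sequences. Incubation lasted 1 h with ligand-free nuclear receptor dimers in PBS pH 7.4, 2% milk, 0.02% Triton X-100, 1 mM DTT, 0.2 mg/mL BSA and 0.4 mg/ml salmon testes DNA. Antibodies against each partner (one per run) detected bound dimers, and fluorescence scans were regression-normalized. Binding z-scores take the random background probes as reference.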
# [2] = system: LXRa:RXRa (NR concentration 270 nM, RXRa partner concentration 90 nM)
# In short: as §1
# [3] = system: LXRa homodimer (NR concentration 270 nM)
# In short: as §1
# [4] = system: LXRb:RXRa (NR concentration 270 nM, RXRa partner concentration 90 nM)
# In short: as §1
# [5] = system: LXRb homodimer (NR concentration 270 nM)
# In short: as §1
# [6] = system: PPARa:RXRa (NR concentration 270 nM, RXRa partner concentration 90 nM)
# In short: as §1
# [7] = system: PPARg:RXRa (NR concentration 180 nM, RXRa partner concentration 90 nM)
# In short: as §1
# [8] = system: PPARg:RXRa 270nM:90nM, anti-RXR (NR concentration 270 nM, RXRa partner concentration 90 nM)
# In short: as §1
# [9] = system: PPARg:RXRa 30nM:10nM, anti-RXR (NR concentration 30 nM, RXRa partner concentration 10 nM)
# In short: as §1
# [10] = system: PPARg:RXRa 90nM:30nM, anti-RXR (NR concentration 90 nM, RXRa partner concentration 30 nM)
# In short: as §1
# [11] = system: PPARg:RXRa DBDmut IVT, anti-RXR (DBD mutation: RXRa K156A/R161A, NR concentration 270 nM, RXRa partner concentration 90 nM)
# In short: as §1
# [12] = system: PPARg:RXRa IVT, anti-PPARg (NR concentration 270 nM, RXRa partner concentration 90 nM)
# In short: as §1
# [13] = system: PPARg DBDmut:RXRa IVT, anti-PPARg (DBD mutation: PPARg1 K132A/R137A, NR concentration 270 nM, RXRa partner concentration 90 nM)
# In short: as §1
# [14] = system: PPARg DBDmut IVT, anti-PPARg (DBD mutation: PPARg1 K132A/R137A, NR concentration 270 nM)
# In short: as §1
# [15] = system: PPARg homodimer (NR concentration 180 nM)
# In short: as §1
# [16] = system: PXR:RXRa (NR concentration 270 nM, RXRa partner concentration 90 nM)
# In short: as §1
# [17] = system: PXR homodimer (NR concentration 270 nM)
# In short: as §1
# [18] = system: RARa:RXR (NR concentration 270 nM, RXRa partner concentration 90 nM)
# In short: as §1
# [19] = system: RARa homodimer (NR concentration 270 nM)
# In short: as §1
# [20] = system: RARb:RXRa (NR concentration 270 nM, RXRa partner concentration 90 nM)
# In short: as §1
Sequence,PBM binding z-score [1],PBM binding z-score [2],PBM binding z-score [3],PBM binding z-score [4],PBM binding z-score [5],PBM binding z-score [6],PBM binding z-score [7],PBM binding z-score [8],PBM binding z-score [9],PBM binding z-score [10],PBM binding z-score [11],PBM binding z-score [12],PBM binding z-score [13],PBM binding z-score [14],PBM binding z-score [15],PBM binding z-score [16],PBM binding z-score [17],PBM binding z-score [18],PBM binding z-score [19],PBM binding z-score [20]
TCTGCTAGGGCAACGATGGTCAGCTAATCTGCTA,-0.264,-0.36,-0.78,-0.55,-0.884,0.0492,0.028,0.551,1.02,0.846,2.18,1.59,-0.859,-1.01,-1.1,-0.375,-0.975,-0.218,-0.818,1.58
CCGACTGGGGCAAAGGTTACCCTACTCAGTACGA,1.55,1.36,0.204,1.69,-1.04,4.95,10.4,8.13,8.18,9.15,4.37,5.45,-0.494,-0.866,0.732,1.9,-0.0869,3.02,-0.235,2.1
TCAATGAGGTTATAAGATCAGGGAACGTTGCAAA,1.62,1.48,-0.0675,1.39,-0.169,2.7,1.07,2.15,2.81,2.66,2.23,0.886,-0.23,0.398,0.29,0.939,-0.134,1.47,0.789,1.31
TCTGCTAGGTCAACGATGGTCAACTAATCTGCTA,3.62,3.21,0.113,2.15,0.0398,3.3,2.54,3.18,1.79,2.6,4.51,4.3,0.357,0.326,1.75,2.4,-0.851,2.39,-0.654,4.12
AGAAGGAGGGCAATGAGTTGATAGCACGGGTGGC,0.307,0.255,0.19,0.452,0.521,1.2,1.33,0.786,-0.173,0.451,3.57,2.64,0.99,-0.352,0.922,1.39,4.17,0.2,0.815,1.92
GCTGCTAGATCAACTGATGGTCAGCTAAAGCTCG,-0.351,-0.658,-0.708,-0.94,-1.09,-0.675,-0.337,-0.606,-0.466,-0.434,-0.127,-0.576,-0.911,-0.65,-0.483,-0.788,-0.885,-0.512,-1.53,-0.39
CAAACTAGGTCACAGAGGTCAAAGTGCGTGCGTA,7.35,6.76,7.05,6.54,2.29,6.71,10.1,8.21,6.64,8.45,8.28,9.04,1.58,0.779,3.18,6.72,9.97,7.47,2.13,5.4
